A selection: hits, their analogues and other compounds. The true share with any hit is near 1.7%.
CCHFV vOTU inh: CCHFV vOTU protease inhibition | Pep-AMC fluorescence | actives 0.55% (n = 370,000) | inhibition, % at 11.5 µM; in the data active = inhibition above about 30%; also: 0% = vehicle wells with enzyme and 100% = no enzyme wells
PfHsp40 rescue: rescue of PfHsp40-mediated yeast toxicity; AID 504582; growth rescue, % at 12.5 µM; S. cerevisiae expressing PfHsp40, growth rescue, ATP luminescence; actives 0.68% (n = 340,000); in the data active = growth rescue above about 28%, passing the limit was not always enough; inconclusive = no clear call, values can overlap the other calls;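 also: yeast W303a lacking pdr1 and pdr3 grown in galactose medium; growth measured after three days at 30 °C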
Vc quorum ag: inducers of Vibrio cholerae quorum light production without autoinducers | V. cholerae BH1578 lux reporter, luminescence, 6 h | activation, % at 18.7 µM | actives 0.16% (n = 350,000) | AID 588436; in the data active = activation mostly above about 9.7%, no sharp cut-off; inconclusive = no clear call, values can overlap the other calls; inactive = mostly below about 3.7%
Sa ugtP lethal: kills S. aureus RN4220 lacking UgtP; S. aureus RN4220 ugtP deletion, OD600 growth, 16 h; growth inhibition, % (concentration not given with the values); actives 0.54% (n = 330,000); in the data active = growth inhibition above about 68%;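 also: plate controls were untreated wells for no effect and antibiotic for full effect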
RN4220 kill: S. aureus RN4220 growth inhibition; actives 0.33% (n = 330,000); AID 1259311; inhibition, % (concentration not given with the values); OD600, 16 h; in the data active = inhibition above about 85%;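 also: plate controls were untreated cells for no effect and reference antibiotic for full effect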
Mtb hypoxia inh: reduces hypoxia-regulated biosensor signal in M. tuberculosis. actives 0.1% (n = 300,000). AID 1159583. fluorescence inhibition, % (no concentration beside the values). M. tuberculosis hypoxia-regulated fluorescent reporter, fluorescence; in the data active = fluorescence inhibition mostly above about 23%, no sharp cut-off; inactive = mostly below about 17%
Numbers without * were called inactive; i = inactive; ? = inconclusive; . = not tested or not shown.

SMILES	CCHFV vOTU inh	PfHsp40 rescue	Vc quorum ag	Sa ugtP lethal	RN4220 kill	Mtb hypoxia inh
Cc1ccc(-n2c(O)c(/C=N/NC(=O)C3COc4ccccc4O3)c3ccccc3c2=O)cc1 (stereo not given)	-8.6	205.0*	-0.2	.	.	.
CN(C)CCCN1C(=O)c2cccc3c(Br)ccc(c23)C1=O	15.5	2.2	-0.2	11.4	-0.3	67.1*
CSc1nc(Cl)c(Cc2ccc(OCC(C)C)cc2)c(N2CCOCC2)n1	12.2	-1.0	-0.3	93.6*	-3.1	1.8
C/C(=N\N=C(/N)SC1CC(=O)N(c2ccc(Cl)c(Cl)c2)C1=O)c1cccs1 (stereo not given)	-12.3	36.6*	-1.8	.	.	.
CCOc1ccc(NCc2cc3c(C(C)(C)C)nn(-c4ccccc4)c3[nH]c2=O)cc1	10.5	42.6*	-0.5	23.0	-6.4	7.4
O=C(Nc1ncccc1O)c1cccc(S(=O)(=O)N2CCc3ccccc32)c1	11.7	65.7*	-1.3	-10.4	-13.0	8.1
CC(=NNC(=O)CNC(=O)c1ccncc1)c1ccco1	.	.	.	5.9	0.0	3.1
O=C(Nc1ccccc1)c1ccccc1NS(=O)(=O)c1ccc(Cl)s1	20.1	0.9	-0.2	91.8*	86.8*	6.9
Cc1ccc(-c2csc(-c3c[nH]c4ccccc34)n2)c(C)c1	7.4	0.0	0.3	94.7*	-7.1	.
FC(F)(F)c1cccc(NC(=S)Nc2ccc(Cl)c(Cl)c2)c1	-4.3	0.2	-0.3	100.6*	100.8*	10.0
N#CC(=NNc1ccc([N+](=O)[O-])cc1)C(=N)N1CCCCC1	.	.	.	0.9	3.6	42.0*
N#C/C(=C\c1ccc(Sc2ccccc2)o1)c1nc2ccccc2[nH]1	2.8	-0.7	-1.8	-12.1	2.1	8.8
FC(F)(F)c1nc(SCc2ccc(Cl)cc2Cl)n[nH]1	3.0	299.1*	-0.7	82.8*	81.0	0.1
CCOC(=O)NN=Cc1cccc(OC)c1	.	.	.	-0.7	0.1	-6.6
NC(=S)NN=Cc1ccc(OC(=O)c2cccnc2)cc1	.	.	.	0.9	1.4	.
O=C1C(Cl)=C(N2CCC(C(=O)O)CC2)C(=O)c2ccccc21	.	0.9	-5.5	8.8	4.8	17.2
CCOc1ccc(Oc2cc(NC(=O)c3ccco3)cc([N+](=O)[O-])c2)cc1	-5.2	0.0	-0.6	47.2	9.4	8.7
CCCC(C)NC(=O)Cc1ccccc1 (stereo not given)	-6.6	0.9	-0.3	7.1	4.1	10.6
Cc1cc(N=Nc2ccccc2C(=O)O)c(C)c(C)c1O	14.9	149.8*	-4.3	2.6	1.9	45.3*
Cc1ccc2nc(/C(C#N)=C\c3ccc([N+](=O)[O-])o3)[nH]c2c1	-0.8	5.0	-0.7	98.7*	99.5*	.
C=CCn1c(=C(C#N)C(=O)NCCN2CCOCC2)sc(=Cc2ccsc2)c1=O	.	.	.	5.9	16.2	0.2
Cc1ccc(/C=C2\SC(=S)N(C(Cc3ccccc3)C(=O)O)C2=O)cc1 (stereo not given)	21.4	160.6*	-0.4	4.2	11.4	4.5
O=c1oc2ccccc2nc1C=C(O)/C=C/c1ccc(F)cc1	.	.	.	-1.6	0.1	.
O=C(NC(=S)Nc1ccc(N2CCOCC2)cc1)c1ccc(Cl)cc1	2.6	-0.1	-0.1	86.8*	3.4	25.7
O=C(c1ccc(NS(=O)(=O)c2ccc(F)cc2)cc1)N1CCOCC1	33.1*	-2.0	i	1.3	-0.7	-4.4
SMILES	CCHFV vOTU inh	PfHsp40 rescue	Vc quorum ag	Sa ugtP lethal	RN4220 kill	Mtb hypoxia inh
Clc1ccc(N=c2ssnc2Cl)nc1	15.4	1.3	-1.6	95.1*	25.6	7.2
CC(=O)c1ccc(-n2nncc2C(C)(C)C)cc1	-0.1	-0.3	i	-4.9	-0.9	-11.6
C#CCOCCOCCOCCNc1nc(N2CCOCC2)nc(N2CCN(C(=O)CCCCCCCCCCNC(=O)C(CO)n3cc(CCCSC)nn3)CC2)n1 (stereo not given)	.	.	.	-14.9	5.6	-3.1
CCCc1c(C(=O)NN=Cc2cccnc2)nnn1-c1nonc1N	.	.	.	7.4	4.2	8.6
N#Cc1ccc(OCC(=O)NN=C2CCc3ccccc32)cc1	.	.	.	-0.9	1.1	.
Cc1cccc(Nc2nnc(-c3ccc(C(=O)N4C[C@H]5C[C@H](C4)c4cccc(=O)n4C5)cc3)c3ccccc23)c1	3.5	84.4*	i	-4.0	3.8	.
Cc1nc2ccccc2c(=O)n1NC(=O)COc1ccccc1	-4.3	0.0	i	-0.3	2.5	8.8
CC=NN(c1ccccc1)c1ccccc1	.	.	.	8.2	5.4	1.2
COc1ccc(NC(=O)Cc2ccc(-c3ccccc3)cc2)cn1	-14.6	85.9*	i	19.3	1.8	4.7
